Results with a measured potency or affinity are listed apart. Active and inactive are the calls of the source.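 Rule for the calls: active = compounds that lower nitrite signal with fitted half-max concentration up to ten times top dose; inconclusive = flat curves showing 30 to 70% inhibition, or poor fits; inactive = the rest.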
Assay: inhibitors of cytokine-induced nitrite release, dose response, cell-based, Griess absorbance, INS-1E, dry powder (AID 488866)
Settings: INS-1E cytokine-induced nitrite, 48 h; series mostly up to 19.5 µM

outcome, inactive:
Cc1ccc(S(=O)(=O)N(C)C[C@@H]2Oc3c(NC(=O)Nc4ccc(F)cc4)cccc3C(=O)N([C@@H](C)CO)C[C@H]2C)cc1
COc1ccc(S(=O)(=O)N(C)C[C@@H]2Oc3c(NC(=O)Nc4cccc5ccccc45)cccc3C(=O)N([C@@H](C)CO)C[C@H]2C)cc1F
Cc1ccc(S(=O)(=O)N(C)C[C@@H]2Oc3c(NC(=O)Nc4cccc5ccccc45)cccc3C(=O)N([C@@H](C)CO)C[C@H]2C)cc1
C[C@@H]1CN([C@@H](C)CO)C(=O)c2cccc(NC(=O)Nc3cccc4ccccc34)c2O[C@H]1CN(C)S(=O)(=O)c1ccc(Oc2ccccc2)cc1
COc1ccc(S(=O)(=O)N(C)C[C@@H]2Oc3c(NC(=O)Nc4cccc5ccccc45)cccc3C(=O)N([C@@H](C)CO)C[C@H]2C)cc1
COc1ccc(S(=O)(=O)N(C)C[C@@H]2Oc3c(NC(=O)Nc4ccc5c(c4)OCCO5)cccc3C(=O)N([C@@H](C)CO)C[C@H]2C)cc1
COc1ccc(S(=O)(=O)N(C)C[C@@H]2Oc3c(NC(=O)Nc4cccc5c4NSN5)cccc3C(=O)N([C@@H](C)CO)C[C@H]2C)cc1
C[C@@H]1CN([C@@H](C)CO)C(=O)c2cccc(NC(=O)Nc3cccc4ccccc34)c2O[C@H]1CN(C)S(=O)(=O)c1ccc(F)cc1
C[C@@H]1CN([C@@H](C)CO)C(=O)c2cccc(NC(=O)Nc3cccc4ccccc34)c2O[C@H]1CN(C)S(=O)(=O)Cc1ccc(F)cc1
COc1ccc(S(=O)(=O)N(C)C[C@@H]2Oc3c(NC(=O)c4cccc5ccccc45)cccc3C(=O)N([C@@H](C)CO)C[C@H]2C)cc1
COc1ccc(S(=O)(=O)N(C)C[C@@H]2Oc3c(NC(=O)Nc4cc(F)ccc4F)cccc3C(=O)N([C@@H](C)CO)C[C@H]2C)cc1
COc1ccc(S(=O)(=O)N(C)C[C@@H]2Oc3c(NC(=O)Nc4cccc5c4ccn5C)cccc3C(=O)N([C@@H](C)CO)C[C@H]2C)cc1
COc1ccccc1S(=O)(=O)N(C)C[C@@H]1Oc2c(NC(=O)Nc3cccc4ccccc34)cccc2C(=O)N([C@@H](C)CO)C[C@H]1C
C[C@@H]1CN([C@@H](C)CO)C(=O)c2cccc(NC(=O)Nc3cccc4ccccc34)c2O[C@H]1CN(C)S(=O)(=O)c1ccc2c(c1)CCC(=O)N2
C[C@@H]1CN([C@@H](C)CO)C(=O)c2cccc(NC(=O)Nc3ccc(F)cc3)c2O[C@H]1CN(C)S(=O)(=O)c1ccc(Cl)cc1
COc1ccc(S(=O)(=O)N(C)C[C@@H]2Oc3c(NC(=O)Nc4ccc5occc5c4)cccc3C(=O)N([C@@H](C)CO)C[C@H]2C)cc1
C[C@@H]1CN([C@@H](C)CO)C(=O)c2cccc(NC(=O)Nc3ccc(F)cc3)c2O[C@H]1CN(C)S(=O)(=O)c1ccc(F)cc1
COc1ccc(S(=O)(=O)N(C)C[C@@H]2Oc3c(NC(=O)Nc4cccc5c4CC(C)(C)O5)cccc3C(=O)N([C@@H](C)CO)C[C@H]2C)cc1
Cc1ccc(S(=O)(=O)N(C)C[C@@H]2Oc3c(NC(=O)Nc4ccc(F)cc4)cccc3C(=O)N([C@H](C)CO)C[C@H]2C)cc1
COc1cccc(S(=O)(=O)N(C)C[C@@H]2Oc3c(NC(=O)Nc4cccc5ccccc45)cccc3C(=O)N([C@@H](C)CO)C[C@H]2C)c1
COc1ccc(S(=O)(=O)N(C)C[C@@H]2Oc3c(NC(=O)Nc4cccc(-c5ncccn5)c4)cccc3C(=O)N([C@@H](C)CO)C[C@H]2C)cc1
COc1ccc(S(=O)(=O)N(C)C[C@@H]2Oc3ccc(NC(=O)Nc4cccc5ccccc45)cc3C(=O)N([C@@H](C)CO)C[C@H]2C)cc1
C[C@@H]1CN([C@@H](C)CO)C(=O)c2cccc(NC(=O)Nc3cccc4ccccc34)c2O[C@H]1CN(C)S(=O)(=O)c1ccccc1F
COc1ccc(S(=O)(=O)N(C)C[C@@H]2Oc3c(NC(=O)Nc4cc(F)cc5c4OCOC5)cccc3C(=O)N([C@@H](C)CO)C[C@H]2C)cc1
COc1ccc(S(=O)(=O)N(C)C[C@@H]2Oc3c(NC(=O)Nc4cccc5c4CCCC5)cccc3C(=O)N([C@@H](C)CO)C[C@H]2C)cc1
C[C@@H]1CN([C@@H](C)CO)C(=O)c2cccc(NC(=O)Nc3cccc4ccccc34)c2O[C@H]1CN(C)S(=O)(=O)c1ccc2c(c1)OCCO2
